Data as given in PubChem BioAssay AID1159580 (chemical genetic matrix, 2015).
“And” between values parts separate entries of the source, which are not always exact repeats. Equal entries are not always repeated. Among all 5,500 compounds or so, about 2,000 (36%) were called active. Another 18% or so got no clear call; they are omitted. No stated cut-off is given here; in the data, active means normalized growth mostly below about 0.91 (no sharp cut-off); inconclusive means no clear call, values can overlap the other calls; inactive means mostly above about 0.92. The list shows a part of the results. Some compounds were tested as several samples or in several runs, with calls that do not always agree.

Experiment: chemical genetic growth profiling, strain panel (AID 1159580);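 further: tested at 20 µM; growth read once vehicle control cultures reached saturation at 30 °C; 1 = growth at the plate median or of vehicle wells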
Conditions: growth OD

Measured: normalized growth

CN1CCc2cccc3c2C1Cc1ccc(O)c(O)c1-3 (stereo not drawn)
inactive: S. cerevisiae deletion strains, locus YKL009W, strain mrt4, stronger effect = lower value 1.01 | S. cerevisiae deletion strains, locus YKL068W, stronger effect = lower value 0.996 | S. cerevisiae deletion strains, locus YKL085W, strain MDH1 (second series), stronger effect = lower value 1 | S. cerevisiae deletion strains, locus YKL085W, strain MDH1, stronger effect = lower value 1 | S. cerevisiae deletion strains, locus YKL190W, strain CNB1, stronger effect = lower value 1.01 | S. cerevisiae deletion strains, locus YKR001C, strain vps1, stronger effect = lower value 1 | S. cerevisiae deletion strains, locus YKR026C, strain gcn3, stronger effect = lower value 1.01 | S. cerevisiae deletion strains, locus YKR091W, strain srl3, stronger effect = lower value 0.993 | S. cerevisiae deletion strains, locus YLL001W, strain dnm1, stronger effect = lower value 0.967 | S. cerevisiae deletion strains, locus YLL026W, stronger effect = lower value 0.988 | S. cerevisiae deletion strains, locus YLL041C, strain sdh2, stronger effect = lower value 0.995 | S. cerevisiae deletion strains, locus YLR039C, strain RIC1, stronger effect = lower value 1.04 | S. cerevisiae deletion strains, locus YLR058C, strain SHM2, stronger effect = lower value 1.01 | S. cerevisiae deletion strains, locus YLR102C, strain apc9, stronger effect = lower value 0.997 | S. cerevisiae deletion strains, locus YLR113W, strain HOG1, stronger effect = lower value 1.02 | S. cerevisiae deletion strains, locus YLR221C, strain rsa3, stronger effect = lower value 0.932 | S. cerevisiae deletion strains, locus YLR258W, strain gsy2, stronger effect = lower value 0.958 | S. cerevisiae deletion strains, locus YLR262C, strain YPT6, stronger effect = lower value 1.09 | S. cerevisiae deletion strains, locus YLR268W, strain sec22, stronger effect = lower value 1.01 | S. cerevisiae deletion strains, locus YLR330W, strain CHS5, stronger effect = lower value 1.01 | S. cerevisiae deletion strains, locus YLR342W, strain FKS1 (second series), stronger effect = lower value 1.02 | S. cerevisiae deletion strains, locus YLR357W, strain rsc2, stronger effect = lower value 0.889 | S. cerevisiae deletion strains, locus YLR370C, strain arc18, stronger effect = lower value 0.96 | S. cerevisiae deletion strains, locus YLR371W, strain rom2, stronger effect = lower value 0.996 | S. cerevisiae deletion strains, locus YLR384C, strain iki3, stronger effect = lower value 1 | S. cerevisiae deletion strains, locus YLR418C, strain cdc73, stronger effect = lower value 1.01 | S. cerevisiae deletion strains, locus YML016C, strain PPZ1, stronger effect = lower value 1.01 | S. cerevisiae deletion strains, locus YML032C, strain rad52, stronger effect = lower value 0.99 | S. cerevisiae deletion strains, locus YML120C, strain ndi1, stronger effect = lower value 0.993 | S. cerevisiae deletion strains, locus YML124C, strain tub3, stronger effect = lower value 0.99 | S. cerevisiae deletion strains, locus YMR078C, strain ctf18, stronger effect = lower value 0.988 | S. cerevisiae deletion strains, locus YMR125W, strain sto1, stronger effect = lower value 0.966 | S. cerevisiae deletion strains, locus YMR129W, stronger effect = lower value 1 | S. cerevisiae deletion strains, locus YMR205C, strain PFK2, stronger effect = lower value 0.93 | S. cerevisiae deletion strains, locus YMR223W, strain ubp8, stronger effect = lower value 0.994 | S. cerevisiae deletion strains, locus YMR231W, strain pep5, stronger effect = lower value 0.972 | S. cerevisiae deletion strains, locus YMR307W, strain GAS1, stronger effect = lower value 1.03 | S. cerevisiae deletion strains, locus YNL067W, strain RPL9B, stronger effect = lower value 0.998 | S. cerevisiae deletion strains, locus YNL128W, strain TEP1, stronger effect = lower value 1.01 and 0.937 | S. cerevisiae deletion strains, locus YNL153C, strain GIM3, stronger effect = lower value 1 | S. cerevisiae deletion strains, locus YNL175C, strain NOP13, stronger effect = lower value 0.96 | S. cerevisiae deletion strains, locus YNL183C, strain NPR1, stronger effect = lower value 0.984 | S. cerevisiae deletion strains, locus YNL197C, strain WHI3, stronger effect = lower value 0.931 | S. cerevisiae deletion strains, locus YNL224C, strain SQS1, stronger effect = lower value 1.05 | S. cerevisiae deletion strains, locus YNL233W, strain BNI4, stronger effect = lower value 1.01 | S. cerevisiae deletion strains, locus YNL250W, strain rad50, stronger effect = lower value 1.01 | S. cerevisiae deletion strains, locus YNL271C, strain bni1, stronger effect = lower value 0.985 | S. cerevisiae deletion strains, locus YNL298W, strain CLA4, stronger effect = lower value 0.992 | S. cerevisiae deletion strains, locus YNL307C, strain MCK1, stronger effect = lower value 0.991 | S. cerevisiae deletion strains, locus YNL322C, strain KRE1 (second series), stronger effect = lower value 1.01 | S. cerevisiae deletion strains, locus YNR049C, strain mso1, stronger effect = lower value 0.98 | S. cerevisiae deletion strains, locus YNR052C, strain pop2, stronger effect = lower value 0.987 | S. cerevisiae deletion strains, locus YOL006C, strain TOP1, stronger effect = lower value 0.926 | S. cerevisiae deletion strains, locus YOL012C, strain htz1 1.12 | S. cerevisiae deletion strains, locus YOL147C, strain pex11, stronger effect = lower value 0.992 | S. cerevisiae deletion strains, locus YOR001W, strain rrp6, stronger effect = lower value 0.944 | S. cerevisiae deletion strains, locus YOR061W, strain CKA2, stronger effect = lower value 1.02 | S. cerevisiae deletion strains, locus YOR069W, strain VPS5, stronger effect = lower value 1.01 | S. cerevisiae deletion strains, locus YOR080W, strain dia2, stronger effect = lower value 0.993 | S. cerevisiae deletion strains, locus YOR136W, strain idh2, stronger effect = lower value 0.987 | S. cerevisiae deletion strains, locus YOR144C, strain elg1, stronger effect = lower value 0.998 | S. cerevisiae deletion strains, locus YOR184W, strain ser1, stronger effect = lower value 1.02 | S. cerevisiae deletion strains, locus YOR231W, strain MKK1, stronger effect = lower value 1.06 | S. cerevisiae deletion strains, locus YOR290C, strain snf2, stronger effect = lower value 0.979 | S. cerevisiae deletion strains, locus YOR316C, strain cot1, stronger effect = lower value 0.992 | S. cerevisiae deletion strains, locus YPL078C, strain atp4, stronger effect = lower value 0.988 | S. cerevisiae deletion strains, locus YPL106C, strain sse1, stronger effect = lower value 0.94 | S. cerevisiae deletion strains, locus YPL240C, strain hsp82, stronger effect = lower value 1.01 | S. cerevisiae deletion strains, locus YPL256C, strain CLN2, stronger effect = lower value 1.06 | S. cerevisiae deletion strains, locus YPR119W, strain clb2, stronger effect = lower value 0.994 | S. cerevisiae deletion strains, locus YPR141C, strain kar3, stronger effect = lower value 0.997 | S. cerevisiae deletion strains, locus YPR163C, strain tif3, stronger effect = lower value 0.986 | S. cerevisiae deletion strains, locus YPR167C, strain met16, stronger effect = lower value 0.998 | S. cerevisiae deletion strains, strain wtn01, stronger effect = lower value 1 | S. cerevisiae strains, strain wild type, stronger effect = lower value 1.01
active: S. cerevisiae deletion strains, locus YKL160W, strain elf1, stronger effect = lower value 0.871 | S. cerevisiae deletion strains, locus YLR027C, strain aat2, stronger effect = lower value 0.918 | S. cerevisiae deletion strains, locus YLR262C, strain YPT6 (second series), stronger effect = lower value 0.645 | S. cerevisiae deletion strains, locus YLR320W, strain mms22, stronger effect = lower value 0.8 | S. cerevisiae deletion strains, locus YLR342W, strain FKS1, stronger effect = lower value 0.855 | S. cerevisiae deletion strains, locus YMR058W, strain fet3, stronger effect = lower value 0.573 | S. cerevisiae deletion strains, locus YNL071W, strain lat1, stronger effect = lower value 0.627 | S. cerevisiae deletion strains, locus YNL209W, strain ssb2, stronger effect = lower value 0.808 | S. cerevisiae deletion strains, locus YNL248C, strain rpa49, stronger effect = lower value 0.858 | S. cerevisiae deletion strains, locus YOR070C, strain gyp1, stronger effect = lower value 0.864 | S. cerevisiae deletion strains, locus YOR083W, strain WHI5 (second series), stronger effect = lower value 0.815 | S. cerevisiae deletion strains, locus YOR083W, strain WHI5, stronger effect = lower value 0.875 | S. cerevisiae deletion strains, locus YOR106W, strain vam3, stronger effect = lower value 0.607 | S. cerevisiae deletion strains, locus YOR265W, strain rbl2, stronger effect = lower value 0.91 | S. cerevisiae deletion strains, locus YOR270C, strain vph1, stronger effect = lower value 0.597 | S. cerevisiae deletion strains, locus YPL051W, strain arl3, stronger effect = lower value 0.746 | S. cerevisiae deletion strains, locus YPL241C, strain CIN2, stronger effect = lower value 0.311
1 (inactive) and 0.35 (active): S. cerevisiae deletion strains, locus YJR075W, strain HOC1, stronger effect = lower value
